According to ChEMBL document CHEMBL4513146, “CO-ADD screening of Karazin Kharkiv National University (Ukraine) compounds”:
Results with a measured potency or affinity are listed apart.

Assays:
Staphylococcus aureus = conditions: Concentration 32 ug.mL-1;; ASSAY_TEST Inhibition of Bacterial Growth; detection method Absorption (OD600); MEDIA CAMHB; plate type 384well; NBS; CORNING #3640; time 18 hr
Escherichia coli = conditions: Concentration 32 ug.mL-1;; ASSAY_TEST Inhibition of Bacterial Growth; detection method Absorption (OD600); MEDIA CAMHB; plate type 384well; NBS; CORNING #3640; time 18 hr

Compound	Inhibition (Staphylococcus aureus)	Inhibition (Escherichia coli)
O=c1c2nn(Cc3cccc(F)c3)c(=O)n2ccn1-c1ccccc1	-1.92%	-7.67%
CSc1cccc(NC(=O)Cn2nc3c(N4CCCC4)nccn3c2=O)c1	-20.72%	-10.95%
COc1ccc(N(Cc2cc(F)cc(F)c2)S(=O)(=O)c2ccc3nnc(C)n3c2)cc1	12.66%	-2.53%
Cc1cc2nn(CC(=O)Nc3cccc(C)c3C)c(=O)n2c(Nc2ccc(C)c(F)c2)n1	9.25%	-3.18%
CC(C)Cn1c(=O)c2sccc2n2c(=O)n(CC(N)=O)nc12	-15.52%	-14.55%
Cc1ccc(NC(=O)Cn2nc3c4cc(-c5ccc(C)c(C)c5)nn4ccn3c2=O)cc1	7.11%	-1.34%
Cc1ccc(CN(c2cc(C)cc(C)c2)S(=O)(=O)c2cccn3c(C)nnc23)cc1	31.07%	-7.16%
COc1ccc(-c2cc3c4nnc(SCC(=O)NCc5ccc(C)cc5)n4ccn3n2)cc1	-10.11%	0.51%
COc1cccc(-n2ccn3c(SCc4ccc(Cl)cc4)nnc3c2=O)c1	-2.27%	1.4%
COc1cccc(CN(c2ccc(C)c(F)c2)S(=O)(=O)c2ccc3nncn3c2)c1	-7.58%	-16.33%
COc1ccc(-c2cc3c4nnc(SCC(=O)Nc5ccc(C)c(F)c5)n4ccn3n2)cc1	0.86%	-1.39%
CC(C)c1ccc(NC(=O)CSc2nnc3c(=O)n(-c4ccccc4)ccn23)cc1	3.45%	-7.12%
O=C(Cn1nc2c(SC3CCCCC3)nccn2c1=O)Nc1ccc(F)cc1	2.79%	-5.61%
COC(=O)c1ccc(NC(=O)Cn2nc3c4cc(-c5ccc(F)cc5)nn4ccn3c2=O)cc1	-6.17%	3.19%
CCc1ccc(NC(=O)Cn2nc3ccc(SC4CCCCC4)nn3c2=O)cc1	16.16%	2.08%
CCCCc1ccc(NC(=O)Cn2nc3c(Sc4ccccc4CC)nccn3c2=O)cc1	-7.41%	-10.67%
O=C(Cn1nc2nc(Nc3ccc(F)cc3)ccn2c1=O)N1CCCc2ccccc21	5.55%	-6.76%
CC1CCCN(c2nccn3c(=O)n(CC(=O)Nc4ccc(F)cc4F)nc23)C1 (configuration not stated)	-0.93%	-3.03%
O=C(Cn1nc2c(N3CCSCC3)nc3ccccc3n2c1=O)NCc1ccccc1	1.1%	-1.64%
CCc1nnc2c(S(=O)(=O)N(Cc3ccc(C)cc3)c3ccc(C(C)C)cc3)cccn12	16.04%	-0.02%
CCOc1ccccc1NC(=O)Cn1nc2c(Sc3cccc(C)c3)nccn2c1=O	3.15%	-1.9%
N#Cc1cccc(NC(=O)CSc2nnc3c4cc(-c5ccc(F)cc5)nn4ccn23)c1	11.69%	-2.69%
COc1cccc(-n2ccn3c(SCC#N)nnc3c2=O)c1	16.24%	0.96%
CCc1cccc(NC(=O)CSc2nnc3c(=O)n(-c4cccc(OC)c4)ccn23)c1	9.81%	-1.21%

Compound	Inhibition (Staphylococcus aureus)	Inhibition (Escherichia coli)
COc1ccc(C(C)NC(=O)CCc2nnc3ccc(-c4ccc(C)cc4)nn23)cc1OC (configuration not stated)	4.62%	2.29%
O=C(Cn1nc2c(SC3CCCCC3)nccn2c1=O)Nc1cccc(Br)c1	-4.73%	-7.3%
O=c1n(Cc2cccc(Br)c2)nc2ccc(-c3ccccc3)nn12	4.53%	-3.48%
COc1ccc(NC(=O)c2ccc3nn(CC(=O)Nc4cccc(SC)c4)c(=O)n3c2)cc1	-4.7%	-9.26%
CC(C)CCn1c(=O)c2sccc2n2c(=O)n(CCOc3ccccc3)nc12	0.45%	-7.84%
CCCCc1ccc(NC(=O)Cn2nc3ccc(-c4ccc(C)c(C)c4)nn3c2=O)cc1	7.91%	-1.54%
Cc1cc(C)c(NC(=O)Cn2nc3c(Sc4cccc(F)c4)nccn3c2=O)c(C)c1	9.93%	-1.39%
O=C(Cn1nc2ccc(-c3ccc(Cl)cc3)nn2c1=O)Nc1ccccc1	-4.65%	-11.42%
O=c1c2sccc2n2c(=O)n(Cc3ccc(Br)cc3)nc2n1Cc1cccs1	-10.81%	-9.69%
Cc1ccc(C)c(NC(=O)Cn2nc3c4cc(-c5ccc(C)c(C)c5)nn4ccn3c2=O)c1	4.52%	-6.72%
Cc1cccc(CSc2nnc3c(=O)n(-c4ccc(Br)cc4)ccn23)c1	20.89%	1.19%
COc1ccc(NC(=O)Cn2nc3c(Sc4ccccc4)nc4ccccc4n3c2=O)cc1Cl	-0.59%	-7.36%
COc1ccc(C)cc1NC(=O)Cn1nc2cc(C)nc(Nc3ccc(F)cc3)n2c1=O	-14.69%	2.14%
COc1cccc(CN(c2cc(F)cc(F)c2)S(=O)(=O)c2ccc3nnc(C)n3c2)c1	7.94%	-9.84%
Cc1ccc(NC(=O)Cn2nc3ccc(SC(C)(C)C)nn3c2=O)cc1Cl	3.27%	-0.69%
CC(C)c1ccc(N(Cc2cc(F)cc(F)c2)S(=O)(=O)c2cccn3cnnc23)cc1	8.68%	-1.47%
CC(C)Sc1ccc2nn(CC(=O)Nc3ccc(Br)cc3F)c(=O)n2n1	-2.61%	3.45%
Cc1ccc(Cn2c(=O)c3ccc(C(=O)NC4CCCC4)cc3n3c(=O)n(CC#N)nc23)cc1	2.21%	1.56%
CCCCOc1ccc(-c2cc3c4nnc(SCC(=O)Nc5ccc(C)c(F)c5)n4ccn3n2)cc1	5.13%	-2.67%
COc1cc(NC(=O)CSc2nnc3c(=O)n(-c4cccc(F)c4)ccn23)cc(OC)c1	10.57%	-3.07%
Cc1cccc(N(Cc2ccccc2F)S(=O)(=O)c2ccc3nncn3c2)c1	-3.86%	-5.15%
Cc1ccc(NC(=O)CSc2nc3ccccc3n3cnnc23)c(Br)c1	-13.31%	-9.92%
CCOc1ccc(NC(=O)Cn2nc3ccc(SCc4ccc(Cl)cc4)nn3c2=O)cc1	5.28%	-5.7%
Cc1cccc(Oc2nc3ccccc3n3c(=O)n(CC(=O)Nc4cccc(C#N)c4)nc23)c1C	-4.2%	-5.56%

Compound	Inhibition (Staphylococcus aureus)	Inhibition (Escherichia coli)
Cc1cccc(Cn2nc3c(=O)n(-c4cccc(Cl)c4C)ccn3c2=O)c1	-1.78%	-16.69%
CCc1ccc(N(Cc2ccccc2)S(=O)(=O)c2cccn3cnnc23)cc1	5.64%	-1.12%
COc1ccc(NC(=O)Cn2nc3c(Sc4ccccc4)nccn3c2=O)cc1Cl	-4.6%	-4.12%
COc1cccc(-n2ccn3c(SCC(=O)Nc4ccc(Cl)cc4)nnc3c2=O)c1	16.43%	-13.45%
COc1cc(Cl)c(C)cc1NC(=O)Cn1nc2ccc(SC(C)(C)C)nn2c1=O	0.92%	3.96%
N#Cc1ccc(NC(=O)Cn2nc3c(Oc4ccccc4)nccn3c2=O)cc1	-0.45%	-6.5%
COC(=O)c1ccc(NC(=O)Cn2nc3c(Oc4ccccc4C)nccn3c2=O)cc1	-13.52%	1.22%
O=C(CSc1nnc2c(=O)n(-c3ccccc3)ccn12)c1ccc(F)cc1	16.24%	-2%
COc1ccc(N2CCN(C(=O)Cn3nc4c(Oc5ccccc5)nccn4c3=O)CC2)cc1	16.39%	4.58%
CC(C)(C)S(=O)(=O)c1ccc2nn(CC(=O)Nc3ccc4c(c3)OCO4)c(=O)n2n1	14.6%	0.97%
CCOc1ccc(-n2ccn3c(SCC(=O)NCc4ccc(Cl)cc4)nnc3c2=O)cc1	4.19%	3.75%
Cc1ccc(-c2noc(Cn3nc4ccc(-c5ccccc5)nn4c3=O)n2)cc1	-9.52%	-11.36%
Cc1cccc(N(Cc2cccc(Cl)c2)S(=O)(=O)c2cccn3c(C)nnc23)c1	2.81%	-5.89%
COc1cccc(CNC(=O)CSc2nnc3c(=O)n(-c4ccc(C)c(C)c4)ccn23)c1OC	3.35%	-0.9%
O=C(Cn1nc2c3sc(N4CCCC4)nc3ncn2c1=O)Nc1cccc(Br)c1	14.01%	2.84%
CCCCn1c(=O)c2sccc2n2c(CCC(=O)NC(C)C34CC5CC(CC(C5)C3)C4)nnc12 (configuration not stated)	9.01%	0.33%
Cc1ccccc1Oc1nc2ccccc2n2c(=O)n(CC(=O)Nc3ccccc3C(F)(F)F)nc12	-0.26%	-3.73%
CC(C)c1ccc(NC(=O)Cn2nc3c(N4CCCC4)nccn3c2=O)cc1	2.8%	-0.46%
Cc1nnc2ccc(S(=O)(=O)N(Cc3ccccc3)c3ccc(Cl)cc3)cn12	1.7%	-13.98%
COc1ccc(-c2cc3c4nn(CC(=O)Nc5cccc(OC)c5)c(=O)n4ccn3n2)cc1	-3.02%	-0.95%
O=C(CSc1nnc2c(=O)n(-c3ccccc3)ccn12)c1c[nH]c2ccccc12	16.15%	-0.51%
O=C(Cn1nc2ccc(-c3ccccc3)nn2c1=O)Nc1cccc(Cl)c1	-4.62%	-11.73%
Cc1ccc(CNC(=O)Cn2nc3ccc(SC4CCCCC4)nn3c2=O)cc1	11.69%	-11.87%
